# Test results: PubChem BioAssay (EPA / NIEHS)
# Active and inactive are the calls of the source. The calls were made as follows: active = hit-call score of the fitted dose curve at least 0.9, where 1 is the maximum; inactive = score below 0.9.
# Tests used:
# [1] = APR_HepG2_CellLoss_72hr: Apredica 72-hour HepG2 Assay for Cell Loss (AID 2282915); settings: high-content imaging
# Outline: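 HepG2 cells exposed 72 h to compound at 0.39–200 uM (10 concentrations, duplicate) in 0.5% DMSO. Fixed with 3.7% formaldehyde and Hoechst 33342-stained. Imaged at 20x; nuclear count gives cell number, fitted bidirectionally versus DMSO.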
# [2] = APR_HepG2_P-H2AX_72hr: Apredica 72-hour HepG2 Assay for H2AX Phosphorylation (AID 2282916); settings: imaging, actives raise or lower the signal;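 also: phospho-histone H2A.x immunostain intensity per cell marking DNA damage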
# Outline: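 Human hepatoma HepG2 cells are dosed across ten concentrations (0.39 to 200 uM, 0.5% v/v DMSO) and incubated 72 hr. Phospho-histone H2A.x is then detected by antibody staining alongside c-Jun and Hoechst, and quantified by automated fluorescence imaging.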
# [3] = APR_HepG2_MitoticArrest_72hr: Apredica 72-hour HepG2 Assay for Mitotic Arrest (AID 2282918); settings: high-content imaging, actives raise or lower the signal
# Outline: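 HepG2 cells treated 72 h at 0.39–200 uM, 0.5% DMSO final; formaldehyde-fixed, stained with Hoechst 33342 and phospho-histone H3 antibody, imaged by high-content fluorescence; bidirectional fit versus DMSO.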
# [4] = APR_HepG2_MicrotubuleCSK_72hr: Apredica 72-hour HepG2 Assay for Microtubule CSK Stabilty (AID 2282919); settings: HepG2 microtubule cytoskeleton, high-content imaging, actives raise or lower the signal
# Outline: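 HepG2, 72 hr cmpd exposure, 0.39–200 uM (10 pts, duplicate), 0.5% DMSO. 3.7% formaldehyde fix, 0.5% Triton perm, anti-alpha-tubulin/Cy5 plus Hoechst. HCS fluorescence intensity; bidirectional fit vs DMSO baseline; taxol as positive control.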
# [5] = APR_HepG2_P-H2AX_24hr: Apredica 24-hour HepG2 Assay for H2AX Phosphorylation (AID 2282920); settings: high-content imaging, actives raise or lower the signal
# Outline: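 HepG2 cells dosed 24 h at 0.39–200 uM (10 points, duplicate, 0.5% DMSO final). Formaldehyde-fixed and permeabilized, then immunostained for phospho-H2A.x with Hoechst. Fluorescence quantified by high-content imaging, fitted bidirectionally versus DMSO.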
# [6] = APR_HepG2_StressKinase_24hr: Apredica 24-hour HepG2 Assay for Stress Kinase (AID 2282922); settings: HepG2 stress kinase (phospho-c-Jun) imaging, actives raise or lower the signal
# Outline: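 Read-out: phospho-c-Jun immunofluorescence (Cy3 secondary) quantified by high-content imaging at 20x, nuclei defined by Hoechst 33342. Human HepG2 liver cells dosed 24 hr, 0.39–200 uM, DMSO 0.5% v/v; gain or loss of signal fitted relative to DMSO.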
# [7] = APR_HepG2_p53Act_72hr: Apredica 72-hour HepG2 Assay for p53 Activation (AID 2282923); settings: high-content imaging, actives raise or lower the signal;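 also: average cellular p53 protein immunofluorescence intensity in HepG2 cells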
# Outline: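 Imaging-based endpoint: after 72 hr compound exposure (up to 200 uM, 0.5% DMSO), fixed and permeabilized monolayers were labelled with anti-p53 antibody and imaged; signal change in either direction was fitted relative to DMSO controls.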
# [8] = APR_HepG2_NuclearSize_72hr: Apredica 72-hour HepG2 Assay for Nuclear Size (AID 2282925); settings: high-content imaging, actives raise or lower the signal
# Outline: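 Read-out: nuclear diameter from Hoechst 33342 images (ArrayScan, 20x, six fields/well), via cell-cycle image analysis. HepG2 were dosed 0.39–200 uM for 72 hr in 0.5% DMSO. Bidirectional fit relative to DMSO.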
# [9] = ATG_CRE_CIS: Attagene CIS-FACTORIAL HepG2 Assay for human cAMP Responsive Element (CRE) binding protein 3 (AID 2282926); settings: HepG2 CRE cis-reporter, Attagene multiplexed mRNA; actives raise or lower the signal
# Outline: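 Induced reporter mRNA from a CRE cis element, measured in HepG2 among many multiplexed units at 24 h. Detection used RT-PCR plus capillary electrophoresis of fluorescent fragments; DMSO served as negative control.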
# [10] = biological target: CCAAT/enhancer-binding protein beta (Homo sapiens) (UniProt P17676); assay: ATG_C_EBP_CIS: Attagene CIS-FACTORIAL HepG2 Assay for human CCAAT/Enhancer Binding Protein (C/EBP) beta (AID 2282927); settings: HepG2 Attagene cis-factorial transcription factor reporter; actives raise or lower the signal
# Chain of CCAAT/enhancer-binding protein beta (Homo sapiens) (P17676 whole entry, looked up): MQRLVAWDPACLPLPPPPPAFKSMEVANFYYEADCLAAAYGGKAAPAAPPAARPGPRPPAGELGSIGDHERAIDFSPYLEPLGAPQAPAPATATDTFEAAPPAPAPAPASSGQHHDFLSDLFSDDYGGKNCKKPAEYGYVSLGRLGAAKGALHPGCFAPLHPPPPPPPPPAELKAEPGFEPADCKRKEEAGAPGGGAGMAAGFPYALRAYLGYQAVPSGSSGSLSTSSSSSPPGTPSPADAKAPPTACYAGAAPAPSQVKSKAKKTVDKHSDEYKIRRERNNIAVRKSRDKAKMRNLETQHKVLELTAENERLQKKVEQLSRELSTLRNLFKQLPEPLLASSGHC
# Outline: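 HepG2 transiently transfected with multiplexed reporter units under cis-regulatory promoters reporting endogenous C/EBPb activity. After 24 h exposure, reporter mRNA assayed by RT-PCR, fluorescent labelling, HpaI digestion and capillary electrophoresis; bidirectional fitting versus DMSO.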
# [11] = ATG_CMV_CIS: Attagene CIS-FACTORIAL HepG2 Assay for human CMV (Internal Marker) (AID 2282928); settings: HepG2 CMV promoter reporter, transcription factor profiling; actives raise or lower the signal;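 also: endpoint acts as a background internal control marker rather than a target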
# Outline: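 Reporter transcripts from transfected HepG2 cells are isolated after 24 h of chemical dosing, reverse-transcribed and amplified. Fragments labeled with 6-FAM are cut with HpaI and quantified by capillary electrophoresis; DMSO defines baseline.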
# [12] = ATG_DR4_LXR_CIS: Attagene CIS-FACTORIAL HepG2 Assay for human Liver X Receptor (LXR), DR4 submotif (AID 2282929); settings: HepG2 Attagene DR4 cis-reporter, mRNA transcription; actives raise or lower the signal
# Outline: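 Endogenous factor activity at a DR4 cis-element is read as reporter mRNA in transiently transfected HepG2 cells. Exposure lasts 24 h; transcripts are amplified, fluorescently labelled and sized by capillary electrophoresis, with DMSO as baseline.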
# [13] = biological target: Aryl hydrocarbon receptor (Homo sapiens) (UniProt P35869); assay: ATG_Ahr_CIS: Attagene CIS-FACTORIAL HepG2 Assay for human Aryl Hydrocarbon Receptor (Ahr) (AID 2282930); settings: HepG2 AhR cis-factorial reporter transcription; actives raise or lower the signal
# Chain of Aryl hydrocarbon receptor (Homo sapiens) (P35869 whole entry, looked up): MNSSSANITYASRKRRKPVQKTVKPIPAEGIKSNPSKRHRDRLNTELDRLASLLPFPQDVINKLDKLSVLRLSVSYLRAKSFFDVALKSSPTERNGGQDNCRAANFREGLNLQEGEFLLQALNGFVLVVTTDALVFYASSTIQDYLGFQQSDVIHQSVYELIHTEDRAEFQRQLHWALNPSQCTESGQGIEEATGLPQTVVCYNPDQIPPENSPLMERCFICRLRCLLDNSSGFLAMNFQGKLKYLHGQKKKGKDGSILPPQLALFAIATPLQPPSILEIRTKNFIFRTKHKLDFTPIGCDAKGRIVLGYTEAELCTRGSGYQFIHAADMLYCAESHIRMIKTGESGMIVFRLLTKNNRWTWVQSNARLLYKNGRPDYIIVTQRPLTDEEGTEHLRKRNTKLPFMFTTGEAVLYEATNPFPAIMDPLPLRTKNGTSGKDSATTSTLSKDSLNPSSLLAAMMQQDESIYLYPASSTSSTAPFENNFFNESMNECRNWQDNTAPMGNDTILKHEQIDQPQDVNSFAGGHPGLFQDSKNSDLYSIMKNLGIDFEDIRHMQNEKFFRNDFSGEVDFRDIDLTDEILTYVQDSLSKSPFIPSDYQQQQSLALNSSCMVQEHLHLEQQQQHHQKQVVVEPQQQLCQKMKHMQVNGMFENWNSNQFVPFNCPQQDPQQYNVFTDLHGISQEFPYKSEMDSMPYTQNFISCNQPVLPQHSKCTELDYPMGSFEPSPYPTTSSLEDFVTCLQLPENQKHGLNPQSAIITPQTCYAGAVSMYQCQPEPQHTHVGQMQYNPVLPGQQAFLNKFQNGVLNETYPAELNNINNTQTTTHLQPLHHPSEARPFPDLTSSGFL
# Outline: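 HepG2 cells transiently transfected with cis-element-driven multiplexed reporter units; endogenous AhR activity read as reporter mRNA 24 h after dosing, via RT-PCR, 6-FAM labelling, HpaI digestion and capillary electrophoresis. Bidirectional fit relative to DMSO.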
# [14] = ATG_AP_1_CIS: Attagene CIS-FACTORIAL HepG2 Assay for human Activator Protein 1 (AP-1) (AID 2282931); settings: HepG2 Attagene cis-factorial AP-1 reporter mRNA; actives raise or lower the signal
# Outline: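 Fluorescence of labelled PCR fragments separated by capillary electrophoresis gives reporter mRNA levels. HepG2 with transfected cis-regulated reporter units, 24 h exposure; DMSO serves as baseline for bidirectional curve fits.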
# [15] = ATG_AP_2_CIS: Attagene CIS-FACTORIAL HepG2 Assay for human Activator Protein 2 (AP-2) (AID 2282932); settings: HepG2 AP-2 cis-reporter, Attagene transcription factor profiling; actives raise or lower the signal
# Outline: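 Liver-derived HepG2 line, cis-reporter system measuring endogenous factors; 24 h dosing; reporter mRNA detected by fluorescent RT-PCR and capillary electrophoresis.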
# [16] = ATG_BRE_CIS: Attagene CIS-FACTORIAL HepG2 Assay for human Bone Morphogenetic Protein (BMP) Response Element (BRE) (AID 2282933); settings: HepG2 BMP response element reporter, Attagene transcription factor profiling; actives raise or lower the signal
# Outline: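 Gain- or loss-of-signal was derived by bidirectional fitting against DMSO controls. The signal came from reporter mRNA, measured by RT-PCR and capillary electrophoresis, in HepG2 cells transiently carrying multiple reporter units and dosed for 24 h.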
# [17] = biological target: Retinoic acid receptor alpha (Homo sapiens) (UniProt P10276); assay: ATG_DR5_RAR_CIS: Attagene CIS-FACTORIAL HepG2 Assay for human Retinoic Acid Receptor Alpha (RARE), DR5 submotif (AID 2282934); settings: HepG2 Attagene cis-factorial RARE DR5 reporter, mRNA; actives raise or lower the signal;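 as to AC50: reporter responds to endogenous RAR alpha beta and gamma in HepG2 not RARA alone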
# Chain of Retinoic acid receptor alpha (Homo sapiens) (P10276 whole entry, looked up): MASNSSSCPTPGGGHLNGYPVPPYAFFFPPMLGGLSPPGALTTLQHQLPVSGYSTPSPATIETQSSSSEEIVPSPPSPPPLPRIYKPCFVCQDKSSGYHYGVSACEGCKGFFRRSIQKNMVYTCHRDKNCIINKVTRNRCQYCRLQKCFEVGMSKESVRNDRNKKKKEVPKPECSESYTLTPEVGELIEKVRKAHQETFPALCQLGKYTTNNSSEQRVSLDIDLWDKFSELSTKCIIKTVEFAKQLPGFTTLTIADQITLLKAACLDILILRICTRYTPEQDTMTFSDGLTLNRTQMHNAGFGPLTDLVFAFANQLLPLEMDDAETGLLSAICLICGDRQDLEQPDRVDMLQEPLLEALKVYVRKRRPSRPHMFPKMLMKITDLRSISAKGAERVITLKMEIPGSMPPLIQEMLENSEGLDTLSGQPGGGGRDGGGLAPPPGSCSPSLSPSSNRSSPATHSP
# Outline: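 HepG2 cells transiently transfected with multiplexed reporter units; DR5 cis-element drives reporter through endogenous transcription factors. After 24 h dosing, reporter mRNA quantified by RT-PCR, fluorescent labeling, HpaI digestion and capillary electrophoresis; bidirectional fitting versus DMSO.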
# [18] = APR_HepG2_StressKinase_72hr: Apredica 72-hour HepG2 Assay for Stress Kinase (AID 2282921); settings: HepG2 stress kinase (phospho-c-Jun) imaging, actives raise or lower the signal
# Outline: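 After a 72 h compound treatment spanning 0.39 to 200 uM, formaldehyde-fixed cells are labelled for phosphorylated c-Jun and nuclei, imaged by automated fluorescence microscopy, and activity is fitted in both directions relative to DMSO controls.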
# [19] = APR_HepG2_MitoMass_72hr: Apredica 72-hour HepG2 Assay for Mitochondrial Mass (AID 2282924); settings: high-content imaging, actives raise or lower the signal;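 also: MitoTracker Red CMXRos stain intensity per cell imaged as mitochondrial mass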
# Outline: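 Read-out: MitoTracker Red fluorescence intensity from automated imaging (20x, six fields per well) in human HepG2 liver cells. Dosing ran 72 hr, 0.39–200 uM, 0.5% DMSO; bidirectional curve fitting versus DMSO baseline.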
smiles,measurement,setting,value
CS(=O)(=O)c1cc(C(F)(F)F)ccc1C(=O)c1cnoc1C1CC1,outcome,[1],inactive
same,outcome,[2],inactive
same,outcome,[3],inactive
same,outcome,[4],inactive
same,outcome,[5],inactive
same,outcome,[6],inactive
same,outcome,[7],inactive
same,outcome,[8],inactive
same,outcome,[9],inactive
same,outcome,[10],inactive
same,outcome,[11],inactive
same,outcome,[12],inactive
same,outcome,[13],inactive
same,AC50,[14],78.7 µM (active)
same,outcome,[15],inactive
same,outcome,[16],inactive
same,outcome,[17],inactive
COCC(C)N(C(=O)CCl)c1c(C)csc1C (stereo not drawn),AC50,[1],51.5 µM (active)
same,outcome,[2],inactive
same,AC50,[3],103 µM (active)
same,AC50,[4],105 µM (active)
same,AC50,[5],86.4 µM (active)
same,outcome,[18],inactive
same,outcome,[6],inactive
same,outcome,[7],inactive
same,outcome,[8],inactive
same,AC50,[9],1.83 µM (active)
same,outcome,[10],inactive
same,outcome,[11],inactive
same,outcome,[12],inactive
same,outcome,[13],inactive
same,outcome,[14],inactive
same,outcome,[15],inactive
same,outcome,[16],inactive
CCNP(=S)(OC)O/C(C)=C/C(=O)OC(C)C (stereo not drawn),outcome,[1],inactive
same,outcome,[2],inactive
same,outcome,[3],inactive
same,outcome,[4],inactive
same,outcome,[5],inactive
same,outcome,[18],inactive
same,outcome,[6],inactive
same,outcome,[7],inactive
same,outcome,[8],inactive
same,outcome,[9],inactive
same,outcome,[10],inactive
same,outcome,[11],inactive
same,AC50,[12],50 µM (active)
same,AC50,[13],13.6 µM (active)
same,outcome,[14],inactive
same,outcome,[15],inactive
same,outcome,[16],inactive
same,AC50,[17],13.6 µM (active)
OC(c1ccc(Cl)cc1)(c1ccc(Cl)cc1)C(Cl)(Cl)Cl,AC50,[1],32.2 µM (active)
same,outcome,[2],inactive
same,outcome,[3],inactive
same,AC50,[4],32.2 µM (active)
same,AC50,[5],68.8 µM (active)
same,AC50,[6],107 µM (active)
same,outcome,[7],inactive
same,outcome,[19],inactive
same,outcome,[8],inactive
same,outcome,[9],inactive
same,outcome,[10],inactive
same,outcome,[11],inactive
same,outcome,[12],inactive
same,outcome,[14],inactive
same,outcome,[15],inactive
same,outcome,[16],inactive
same,outcome,[17],inactive
COc1cc(OC)nc(NC(=O)NS(=O)(=O)c2ncccc2OCC(F)(F)F)n1,outcome,[1],inactive
same,outcome,[2],inactive
same,outcome,[3],inactive
same,outcome,[4],inactive
same,outcome,[5],inactive
same,outcome,[6],inactive
same,outcome,[7],inactive
same,outcome,[8],inactive
same,outcome,[9],inactive
same,outcome,[10],inactive
same,outcome,[11],inactive
same,outcome,[12],inactive
same,outcome,[13],inactive
same,outcome,[14],inactive
same,outcome,[15],inactive
same,outcome,[16],inactive
CC(C)Nc1nc(Cl)nc(NC(C)C)n1,outcome,[1],inactive
same,outcome,[2],inactive
same,outcome,[3],inactive
same,outcome,[4],inactive
same,outcome,[5],inactive
same,outcome,[6],inactive
same,outcome,[7],inactive
same,outcome,[19],inactive
same,outcome,[8],inactive
same,outcome,[9],inactive
same,outcome,[10],inactive
same,outcome,[11],inactive
same,outcome,[12],inactive
same,outcome,[13],inactive
same,outcome,[14],inactive
same,outcome,[15],inactive
same,outcome,[16],inactive
CCCC(=NOCC)C1=C(O)CC(CC(C)SCC)CC1=O (stereo not drawn),outcome,[1],inactive
same,outcome,[2],inactive
same,outcome,[3],inactive
same,outcome,[4],inactive
same,outcome,[5],inactive
same,outcome,[18],inactive
same,outcome,[6],inactive
same,outcome,[7],inactive
same,outcome,[19],inactive
same,outcome,[8],inactive
same,outcome,[9],inactive
same,outcome,[10],inactive
same,outcome,[11],inactive
same,outcome,[12],inactive
same,outcome,[13],inactive
same,outcome,[14],inactive
same,outcome,[15],inactive
same,outcome,[16],inactive
same,outcome,[17],inactive
CC(C)NC(=O)N1CC(=O)N(c2cc(Cl)cc(Cl)c2)C1=O,outcome,[1],inactive
same,outcome,[2],inactive
same,outcome,[3],inactive
same,outcome,[4],inactive
same,outcome,[5],inactive
same,outcome,[18],inactive
same,outcome,[6],inactive
same,outcome,[7],inactive
same,outcome,[8],inactive
same,outcome,[9],inactive
same,outcome,[10],inactive
same,outcome,[11],inactive
same,outcome,[12],inactive
same,AC50,[13],4.87 µM (active)
same,outcome,[14],inactive
same,outcome,[15],inactive
same,outcome,[16],inactive
